# High-throughput results from PubChem BioAssay.
# The list is not random: actives were taken first. Their share in the collection is about 17%.
# TGFb inhibitor: qHTS for Inhibitors of TGF-b; AID 588855, 2011; HepG2 CAGA-GFP TGF-b/SMAD3 reporter, GFP fluorescence, 18 h; TGF-beta stimulated, 500 pg/mL final; hit rate 1.2% among 410,000; Potency, µM (doses to about 46.1 µM), usual class: inhibitors; also: nearly all actives have a fitted effect of over 65% in size
#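 First, reporter cells (HEPG2 CAGA-GFP) rested 2 h at 37 degrees C. Next, compounds were pinned in and TGF-beta added to 500 pg/mL final. After 18 h, GFP was imaged per cell and summed per well.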
# ATXN viability: Viability Counterscreen for Primary qHTS for Inhibitors of ATXN expression; S2 cells (HEK-293 line with an ATXN2-luciferase reporter) viability, CellTiter-Fluor protease fluorescence, 24 h; Potency, µM (titrated, usually from 56.7 µM), actives largely listed as cytotoxic; hit rate 0.49% among 400,000; also: nearly all actives have a fitted effect of over 40% in size
# TDP1 cell noCPT: qHTS for Inhibitors of human tyrosyl-DNA phosphodiesterase 1 (TDP1): qHTS in cells in absence of CPT | DT40 Tdp1-/- hTDP1 cells, no CPT, ATP luminescence, 48 h | AID 686978, 2013 | hit rate 15% among 420,000 | Potency, µM (titrated, usually from 46.2 µM), usual class: inhibitors; also: nearly all actives have a fitted effect of over 55% in size
#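 Seeded 400 DT40-hTDP1 cells/well (vehicle DMSO, no 20 nM CPT); pinned compounds; ≥48 hr at 37 °C; CellTiter-Glo luminescence as viability measure.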
# HepG2 tox: qHTS for Inhibitors of TGF-b: Cytotox Counterscreen | HepG2 CAGA-GFP viability, ATP luminescence, 18 h | Potency, µM (top dose mostly 46.1 µM), most hits filed as cytotoxic | hit rate 0.76% among 410,000 | AID 588856, 2011
#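 CellTiter-Glo luminescence gave cytotoxicity after 18 hours at 37 degrees C. The cells were HepG2 CAGA-GFP in 1% FBS DMEM, stimulated with 500 pg/mL TGF-beta after compound addition. %Activity was normalised to no-cell wells (complete cell-killing) and DMSO (no toxicity), and curves were fitted and classified.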
# ATXN2 expr inh: Primary qHTS for Inhibitors of ATXN expression | HEK-293 ATXN2-luciferase reporter, luminescence, 24 h | Potency, µM (highest dose often 57 µM), usual class: inhibitors | hit rate 0.72% among 360,000; also: nearly all actives have a fitted effect of over 55% in size
#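 ATXN2-luciferase reporter cells (luciferase flanked by upstream and downstream ATXN2 gene portions) were treated 24 h at 37 °C with compounds at up to 57 uM. SteadyGlo luminescence gave expression; GF-AFC fluorescence gave viability.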
# TDP1 cell CPT: qHTS for Inhibitors of human tyrosyl-DNA phosphodiesterase 1 (TDP1): qHTS in cells in presence of CPT; hit rate 12% among 420,000; Potency, µM (doses to about 46.2 µM), most hits filed as inhibitors; chicken DT40 Tdp1-/-;hTDP1 cells + 20 nM CPT, ATP luminescence, 48 h; AID 686979, 2013; also: nearly all actives have a fitted effect of over 55% in size
#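 Chicken DT40 Tdp1-/- cells stably complemented with human TDP1 were seeded at 400 cells/well in medium containing 20 nM camptothecin, exposed to pin-transferred compounds, and grown at 37 °C for at least 48 hr. Viability was read as ATP luminescence.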
# Hits are given with their value; 0 = inactive; ? = inconclusive; - = no result given; [ ] = dose if it differs, or a comment. Calls follow the shape of the dose curve; as a rule, active = well fitted curve in the direction sought with a large enough effect; inconclusive = small, poorly fitted or top-dose-only effect, or another doubt; inactive = no such curve, though single readings can be large; an effect the other way counts as inactive or inconclusive.
SMILES,TGFb inhibitor,ATXN viability,TDP1 cell noCPT,HepG2 tox,ATXN2 expr inh,TDP1 cell CPT
CC(=O)Nc1sc(C)c(C)c1C(=O)OCC(=O)Nc1ccc(S(N)(=O)=O)cc1,0,0,0,0,0,0
CCOC(=O)c1[nH]c(C)c(CCC(=O)Nc2ccc(Br)c(C)c2)c1C,0,0,?,0,0,?
Cc1ccc2nc3n(c(=O)c2c1)-c1cc2ccccc2cc1C(=O)NC3CC(C)C (stereo unspecified),0,0,16.4µM,0,0,16.4µM
Brc1ccc(N/N=C(/N=Nc2nn[nH]n2)c2ccccc2)cc1,?,-,2.6µM,0,-,2.9µM
CN(C)N1C(N)=C(C#N)C(c2cccc3ccccc23)C2=C1CC(c1ccccc1)CC2=O (stereo unspecified),?,0,7.3µM,0,?,8.2µM
Cc1ccc(-c2nnc3c4ccccc4c(C)nn23)cc1NC(=O)c1ccccc1Cl,0,-,0,0,-,0
CNc1ncnc2ccc(-c3ccccc3OC)cc12,-,-,21µM,-,-,?
Cc1ccc(CCNC(=O)c2cc3n(n2)CCCN(Cc2ccc(C)cc2)C3=O)cc1,0,0,?,0,0,?
O=[N+]([O-])c1cccnc1N/N=C/c1ccccc1O,0,?,9.2µM,0,0,?
CN(CC(=O)NCCc1ccc(Cl)cc1)S(=O)(=O)c1cccs1,0,0,0,0,0,0
C/C(=N\NC(=S)NCCc1ccccc1)c1ccc(C)cc1,0,0,18µM,0,0,?
COc1cccc(C(=O)NNC(=S)NC2CCCCC2)c1,0,0,?,0,0,16µM
Cc1ccccc1CNS(=O)(=O)c1c(C(=O)N2CCCCC2)c(C)n(C)c1C,0,0,0,0,0,0
COc1ccc(C2=NN(C(=O)c3cccs3)C(O)(C(F)(F)F)C2)cc1 (stereo unspecified),?,?,16.4µM,0,0,?
CC(=O)c1cnc2c(C(=O)O)cnn2c1C,0,0,0,0,0,0
O=C(Nc1cccc(S(=O)(=O)c2cccc(NC(=O)c3ccco3)c2)c1)c1ccco1,?,?,13µM,0,?,?
COC(=O)C1CCN(C(=O)CN2C(=O)c3ccccc3S2(=O)=O)CC1,0,0,0,0,0,?
COCCN(C)C(=O)c1cnn(-c2nccc(-c3cc(C)sc3C)n2)c1C,-,0,0,-,-,0[9.04 µM]
C=CCC[C@H](Cc1ccc(F)cc1)C(=O)OC[C@H](Cc1c[nH]c2ccccc12)NC(=O)[C@@H](CC=C)CC(=O)N(CCO)Cc1ccccc1,?,-,?,0,0,?
O=S(=O)(c1cnc(Cl)c(Br)c1)N1CCCCCC1,0,0,0,0,0,0
COc1ccc(-c2nn(-c3ccccc3)cc2/C=C/C(=O)NCCCn2ccnc2)cc1OC,0,0,14.6µM,0,0,0
Cc1ccc(CCNC(=O)c2sc3ncccc3c2-n2c(C)ccc2C)cc1,11µM,?,6.5µM,0,?,12µM
COC(=O)[C@@H]1[C@H]2SC(C)(C)[C@H](C(=O)OC)N2C(=O)N1Cc1cc2ccccc2n1S(=O)(=O)c1ccccc1,0,-,13µM,0,-,?
COc1ccccc1Cc1c(-c2ccc(C)cc2)nc2ccc(Cl)cn12,0,?,0.461µM,0,0,?
CC(=O)c1cccc([N+](=O)[O-])c1,0,0,0,0,0,0
SMILES,TGFb inhibitor,ATXN viability,TDP1 cell noCPT,HepG2 tox,ATXN2 expr inh,TDP1 cell CPT
O=C(c1ccccc1)c1n[nH]c(-c2ccccc2)cc1=O,0,0,0,0,0,0
CC(C)NC(=O)N1CC(c2ccccc2)C(c2ccc(Cl)cc2)=N1 (stereo unspecified),0,?,18µM,0,-,12µM
COc1ccc(Br)cc1CN1CCN(C(=O)c2ccc(F)cc2)CC1,0,?,21µM,0,0,?
ONC(=Nc1ccccc1Cl)c1c(F)cccc1F,0,0,?,0,-,?
Cc1ccc(Nc2nc(C)nc3c2oc2ccccc23)cc1,?,0,?,0,0,?
O=C(Cn1nnc2ccccc21)NNC(=S)NC1CCCCC1,0,0,0,0,0,0
CN(CC(=O)Nc1ccc(Cl)cc1)C(=O)CCC1CCCC1,0,0,0,0,0,0
CCCC(=O)Nc1ccc2c(c1)C(=O)N(C)C[C@@H](OC)[C@H](C)CN(Cc1ccc(-c3ccccn3)cc1)[C@@H](C)CO2,-,-,23µM,-,-,?
CCN(CC)CCN(Cc1cc2cc3c(cc2[nH]c1=O)OCCO3)C(=O)NC1CCCCC1,0,0,?,0,0,?
CCOC(=O)C1CCCN(C(=O)c2ccncc2)CC1 (stereo unspecified),0,0,0,0,0,0
COc1ccc(-c2nnn3c2nc(N2CCCC(C)C2)c2ccccc23)cc1 (stereo unspecified),0,0,29µM,0,0,?
O=C(NCc1ccco1)c1cccc2ccccc12,0,0,0,0,0,0
COc1ccc(-c2cc(NC=O)c3ncc(-c4cccc(OC)c4)n3c2)cc1,?,0,5.2µM,0,?,5.8µM
CCCCN1C(=O)C(O)(c2c(C)[nH]c3ccccc23)c2cc(Br)ccc21 (stereo unspecified),-,-,4.11µM,0,-,5.8µM
CCCSc1ccc([C@@H]2[C@@H]3C(=O)N(CC)C(=O)[C@@H]3[C@]3(C(=O)OC)CCCCN23)cc1OC,0,0,23µM,0,0,16µM
CC(C)(C)OC(=O)N1CCC(CC2CC(c3cccc(Br)c3)=NO2)(C(=O)NCC2CCCCC2)CC1 (stereo unspecified),?,0,16.4µM,0,0,?
COc1ccc(NC(C)=O)cc1S(=O)(=O)NC1CCSc2ccccc21 (stereo unspecified),0,0,0,0,0,0
COCCOC(=O)C1=C(C)NC(C)=C(C(=O)OC/C=C/c2ccccc2)C1c1cccc([N+](=O)[O-])c1 (stereo unspecified),-,0,?,-,?,?
CCN(CC)C(=O)C1=C(C)N(CCCN2CCCC2=O)C(=O)C(CC(=O)NCCCCc2ccccc2)C1 (stereo unspecified),0,0,0,0,0,0
COc1ccc(NC(=O)C2Cc3c(-c4cccc(F)c4)ccnc3O2)cc1 (stereo unspecified),0,0,?,0,0,20.6µM
O=C(NCCc1ccccc1F)c1ccc2c(c1)OCCO2,0,?,0,0,0.56µM,0
COc1ccc(-c2cc3onc(-c4c(Cl)cccc4Cl)c3c(=O)n2C)cc1,?,?,?,0,0,?
